In paper PMC5540273 (PLoS ONE, 2017):
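Also: KINOMEscan kinase panel screen.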

Each compound was assayed on T1, JNK1. Conditions: concentration: 1 μM, replicates: in singlicate; n = 1.
T1 construct: gene MAPK8
For COc1cc2ncnc(Nc3ccc(OCc4ccccc4Br)c(Cl)c3)c2cc1OC.Cl [GI261590], the “%Inh” value was 15%. For CSc1nn2c(=O)cc(N3CCOCC3)nc2n1Cc1cccc(Cl)c1Cl [GSK2347225], the “%Inh” value was 11%. For Fc1cccc(COc2ccc(Nc3ncnc4sc(-c5ccc[nH]5)cc34)cc2Cl)c1 [GW707818], the “%Inh” value was 1%. Cl.O=S(=O)(c1cccc(F)c1)c1ccc(Nc2ncnc3cc(Br)sc23)cc1Cl [GSK306886] was tested, and the “%Inh” value was 0%. For CN1c2ccc(-c3ccc(C(=O)NCCO)cc3)cc2-c2[nH]ncc2S1(=O)=O, the “%Inh” value was 14%. In the case of Nc1nc(-c2ccc3c(N)n[nH]c3c2)cc(N2CCCCC2)n1 [GSK2228768], the “%Inh” value is reported as 5%. With Cn1ccc2ncnc(Oc3ccc(NC(=O)Nc4cccnc4)c(Cl)c3)c21 the “%Inh” value was 0%. In the case of Clc1cc(Nc2ncnc3cc[nH]c23)ccc1OCc1ccccn1, the “%Inh” value is reported as 31%. With Cl.Cl.c1ccc(-c2cc3ccncc3cc2OC2CCNCC2)cc1 [GSK1122999] the “%Inh” value was 14%. Fc1ccc(Nc2nccc(-c3c(-c4ccc(Cl)cc4)nn4ncccc34)n2)cc1F [GW829058] was tested, and the “%Inh” value was 40%. With C[C@H]1CC[C@@H](C(=O)Nc2ccccc2)CN1c1cc(-c2ccc3c(N)n[nH]c3c2)nc(N)n1 [GSK2283293] the “%Inh” value was 5%. For FC(F)(F)c1cc(Nc2nccc(-c3c(-c4ccc(Cl)cc4)nn4ncccc34)n2)ccc1Cl [GW829351], the “%Inh” value was 8%. For FC(F)(F)c1ccc(-c2cc(-c3c[nH]nc3-c3ccccn3)ccn2)cc1 [GW599550], the “%Inh” value was 0%.
